# Tb PFK inh – T. brucei PFK enzyme inhibition | 330,000 compounds, 0.17% hits | Potency, µM (top dose mostly 57.5 µM), without a hit: top-dose activity, negative = inhibition, hits mostly inhibitors | AID 485367 | T. brucei PFK, ADP-Glo luminescence | O15648;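 further: 0% = uninhibited 1x PFK enzyme wells and -100% = no-enzyme wells; nearly all actives have a fitted effect of over 60% in size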
# Target sequence (O15648 whole entry, looked up): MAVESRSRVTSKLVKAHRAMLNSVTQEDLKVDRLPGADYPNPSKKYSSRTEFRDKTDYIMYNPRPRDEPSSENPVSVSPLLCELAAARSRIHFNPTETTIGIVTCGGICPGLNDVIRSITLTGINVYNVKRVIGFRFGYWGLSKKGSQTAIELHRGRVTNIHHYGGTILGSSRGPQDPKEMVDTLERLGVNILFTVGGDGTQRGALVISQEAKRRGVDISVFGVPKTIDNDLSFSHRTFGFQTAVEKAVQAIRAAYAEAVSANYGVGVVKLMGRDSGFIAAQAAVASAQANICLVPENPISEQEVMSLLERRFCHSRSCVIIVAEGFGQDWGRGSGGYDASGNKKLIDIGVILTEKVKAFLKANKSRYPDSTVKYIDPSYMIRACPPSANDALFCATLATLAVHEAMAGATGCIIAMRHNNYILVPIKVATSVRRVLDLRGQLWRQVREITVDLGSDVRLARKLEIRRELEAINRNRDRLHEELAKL
#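 1.25 nM PFK with 0.5 mM F6P and 0.1 mM ATP in 0.1 M TEA pH 8.0, 5 mM MgCl2, incubated 45 min at room temperature; ADP measured by ADP-Glo luminescence; compounds titrated up to 57 uM.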
# BRCA1 expr up – activators of BRCA1 expression; MCF7-BRCA1-FFLuc reporter, luminescence, 48 h; response scale: scaled: vehicle 0%, 10 µM genistein 100%; Potency, µM (titrated, usually from 46.1 µM), for the others: at the top dose activation, most hits filed as activators; 380,000 compounds, 1.1% hits; further: nearly all actives have a fitted effect of over 80% in size
#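 First, MCF7-BRCA1-FFLuc cells (2000/well) attach for 2 h; next, compounds are pin-added and incubated 48 h at 37 °C; finally, luciferase reagent is added and luminescence read after 15 min.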
# PLK1 PBD block – inhibitors of human PLK1 polo-box domain binding | P53350 | Plk1 PBD binding of FITC phosphopeptide, fluorescence polarization | Potency, µM, without a hit: max response, negative = inhibition, most hits filed as inhibitors | 360,000 compounds, 2.8% hits | AID 720504; further: series mostly up to about 57 µM; on the % scale 0 is the no-effect control and ±100 the full control effect; nearly all actives have a fitted effect of over 65% in size
# VDR inh – blocks the human vitamin D receptor; P11473; VDR-SRC2-3 peptide fluorescence polarization, 2 h; Potency, µM, for inactives: max response, negative = inhibition, actives largely listed as inhibitors; 400,000 compounds, 0.93% hits; further: on the % scale 0 is the no-effect control and ±100 the full control effect
#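 Fluorescence polarization assay of small-molecule disruption of VDR binding to coregulator peptide SRC2-3. Compounds and controls pin-transferred, then read after 2 h incubation at ambient room temperature.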
# * marks the source's active call; other numbers are inactive results; ? = inconclusive; nt = no result given; ! = a repeat was not active; [ ] = remark or other dose. A selection: hits, their analogues and other compounds. The true share with any hit is near 3.9%. The call rests on the fitted dose curve; in most records, active means well fitted curve in the direction sought with a large enough effect; inconclusive means small, poorly fitted or top-dose-only effect, or another doubt; inactive means no such curve, though single readings can be large; an effect the other way counts as inactive or inconclusive. Potency means the concentration at half of the fitted maximal effect.
SMILES,Tb PFK inh,BRCA1 expr up,PLK1 PBD block,VDR inh
Fc1ccc(-c2csc(=S)[nH]2)cc1,-9.4%,5.2%,23.8µM*,79.4µM*
Cc1ccc(C(C)NC(=O)Cc2cccs2)cc1C (stereo not given),0.5%,0.0%,-7.6%,-4.7%
O=[N+]([O-])c1cccc(S(=O)(=O)Nc2nc3ccccc3nc2Nc2cccc(S(=O)(=O)N3CCCCC3)c2)c1,4.0%,-65.2%,23.8µM*,2.5%
CN(C)c1ccc(/C=C/c2nnnn2-c2ccccc2)cc1,-1.8%,3.98µM*,-5.7%,3.9%
CC(=O)C1=C(O)C(=O)N(Cc2cccnc2)C1c1ccc(O)cc1 (stereo not given),-14.4%,45.8%,26.7µM*,-1.5%
COc1cccc(-c2ccc(SCc3ccccn3)nn2)c1,-12.2%,5.01µM*,-5.7%,-11.8%
O=C(NNC(=O)c1cccc2ccccc12)c1cccc(Cl)c1,nt,3.1%,-0.1%,-9.3%
CC(NC(=O)c1ccc(S(=O)(=O)C(F)F)cc1)c1ccccc1 (stereo not given),-1.8%,-8.5%,23.8µM*,-21.3%
O=c1cc(CO)oc(C(Nc2ccccn2)c2cccc(F)c2)c1O (stereo not given),-10.4%,27.6%,23.8µM*,15.8µM*
O=S(=O)(O)c1cc(O)c2cc(Nc3ccccc3)ccc2c1,nt,-3.5%,18.9µM*,?
COc1ccc(/C=N/OCC(=O)Nc2nc3ccccc3s2)cc1OC,-12.2%,33.4%,16.8µM*,?
COc1ccc(NS(=O)(=O)c2cc(NC(=O)c3ccc(Cl)cc3)ccc2N2CCOCC2)cc1,-3.9%,-46.4%,17.7%,6.2%
COc1ccc2nc3n(c(=O)c2c1)-c1ccccc1C(=O)NC3Cc1ccccc1 (stereo not given),0.7%,nt,nt,nt
CCOc1ccc(C(=O)Nc2cc(NC(=O)c3ccc(OCC)c(Cl)c3)cc(C(=O)O)c2)cc1Cl,2.0%,3.2%,?,-12.3%
COc1ccc2nc(SCC(=O)Nc3cc(OC)c(OC)cc3C(=O)O)c(C)cc2c1,0.3%,-22.2%,29.9µM*,-11.5%
O=C(O)CSc1cccc[n+]1[O-],nt,-1.9%,-1.3%,16.1%
CSc1ncccc1C(=O)OCC(=O)c1ccccc1Br,-4.2%,4.8%,-8.8%,-14.3%
O=C(N/N=C/c1ccc(-n2ccnc2)cc1)c1cccs1,-0.8%,11.2µM*,-9.9%,-2.3%
Cc1ccc(CSc2ncn(-c3ccccc3)n2)cc1,2.3%,11.2µM*,-11.9%,-8.2%
Cc1nn(C(=O)C2CC2)c(C)c1Sc1ccc(Cl)cc1,-0.1%,11.7%,1.9%,-10.1%
c1ccc(OCc2nc(-c3ccccc3)no2)cc1,2.9%,93.4%,-7.5%,12.8%
COc1ccc(OC)c(NC(=S)NCC(c2cccnc2)N2CCOCC2)c1 (stereo not given),-1.9%,-2.5%,15µM*,-17.9%
CS(=O)(=O)c1cc([N+](=O)[O-])c(Sc2nc3ccccc3[nH]2)c([N+](=O)[O-])c1,?,-26.4%,1.5µM*,35.5µM*
O=C(O)c1cccc(NC(=O)c2cn(-c3ccccc3)nc2-c2cccc(Br)c2)c1,1.9%,1.1%,?,-8.0%
O=C(NC(=S)Nc1ccccn1)c1ccco1,-3.5%,78.0%,1.1%,4.0%
SMILES,Tb PFK inh,BRCA1 expr up,PLK1 PBD block,VDR inh
CCn1cnc2cc(NCc3ccccc3Cl)ccc21,2.8%,?,-10.7%,-17.8%
CC(C)C(=O)N1CCC(n2nccc2NC(=O)CCOc2ccccc2)CC1,0.0%,19.4%,-5.3%,11.4%
O=C1NC(=Nc2ccccc2Cl)S/C1=C\c1cccc([N+](=O)[O-])c1O,6.9%,23.6%,26.7µM*,79.4µM*
CC(=O)c1ccc(NC(=O)N2CCc3ccccc3C2)cc1,0.2%,11.2µM*,-2.5%,-5.0%
O=C(Nc1nc2ccccc2s1)NC1CCCCC1,-2.6%,?,-8.4%,-9.9%
CC(C)=CCCC1(C)C=Cc2c(O)c3c(c(CC=C(C)C)c2O1)OC12C(=CCCC1C(C)(C)O[C@@]2(C/C=C(\C)C(=O)O)C(=O)O)C3=O (stereo not given in full),nt,nt,nt,44.7µM*
CN(N=Nc1nc[nH]c1C(N)=O)C1CCCCC1,nt,8.1%,-10.3%,nt
O=C(O)c1ccc(Cl)cc1Nc1nc2cc(Cl)ccc2o1,-10.0%,-39.0%,18.9µM*,?
Cc1ccc2c(c1)-c1c(ssc1=S)C(C)(C)N2C(=O)CSC1=NCCS1,-6.9%,5.5%,-2.2%,3.2%
CC1=C(C(=O)N(C)C)CC(CC(=O)NC2CCCC2)C(=O)N1Cc1ccc(F)cc1 (stereo not given),nt,4.3%,4.8%,nt
O=C(NCCc1ccccc1)c1cccc(NC(=O)C2CC2)c1,nt,6.31µM*,-15.6%,6.3%
CCC(C)c1ccc(NC(=O)N2CCOCC2)cc1 (stereo not given),1.0%,10µM*,1.1%,10.4%
O=C(COc1cc(Cl)c(Cl)cc1Cl)N1CCN(c2ccccn2)CC1,1.1%,-13.0%,-0.3%,6.2%
COc1ccc2[nH]c3c(c2c1)CCN1C(=O)C(CC(=O)NCc2ccc(OC)c(OC)c2)C[C@H](C(=O)N2CCCCC2)[C@@]31CCc1ccccc1 (stereo not given in full),-0.5%,-28.0%,21.2µM*,?
CCc1ccc2c(c1)-c1ccccc1S(=O)(=O)N2CC(=O)N1CCC(C)CC1,nt,nt,nt,5.5%
CCOC(=O)c1c(C)[nH]c(N=Nc2ccc(OC)cc2)c1C,-3.5%,6.31µM*,-19.6%,-11.2%
O=C(O)c1ccccc1C(=O)Nc1n[nH]c(=S)s1,?,6.8%,26.7µM*,?
COc1ccc(C(=O)Nc2nc3ccccc3s2)cc1,0.1%,-25.1%,7.0%,-5.2%
CCOC(=O)c1cc2c(=O)c3cc(C)ccc3oc2nc1C,1.7%,11.2µM*,5.32µM*,?
COc1cc(C2NC(=O)NC3=C2C(=O)OC3)cc(OC)c1OC (stereo not given),-5.0%,13.2%,29.9µM*,-21.7%
C=CCOc1ccc(/C=C2\SC(=S)N(NS(=O)(=O)c3ccc(C)cc3)C2=O)cc1,0.3%,-10.8%,26.7µM*,-14.9%
CCOC(=O)N/N=C(C)/C=C/c1ccccc1,3.9%,99.6%,-3.1%,-13.0%
O=C(COC(=O)c1ccncc1)Nc1cccc(Cl)c1,-8.7%,15.6%,21.2µM*,-18.9%
C=CCn1c(SCC(=O)N2CC(=O)Nc3ccccc32)nc2scc(-c3ccccc3)c2c1=O,-0.3%,-46.2%,11.9µM*,4.1%
O=C(CSc1ccccn1)N1CCN(C(=O)CSc2ccccn2)CC1,-2.1%,6.5%,-4.9%,3.2%
SMILES,Tb PFK inh,BRCA1 expr up,PLK1 PBD block,VDR inh
CC(=O)c1ccc(NC(=S)N2CCN(c3cccc(Cl)c3)CC2)cc1,-14.5%,0.9%,-5.9%,-0.1%
CSc1cccc(NC(N)=O)c1,1.3%,3.9%,-7.7%,-4.9%
COc1ccc2cc(-c3ccon3)ccc2c1,0.5%,10µM*,6.7%,1.8%
CC1(C(=O)NS(=O)(=O)c2ccc(Cl)s2)CCN1C(=O)Cc1ccc(-c2ccccc2)cc1 (stereo not given),nt,-5.5%,-15.3%,nt
N#CC1=C2SCC(O)(c3ccccc3)N2C(=O)CC1c1cccs1 (stereo not given),7.3%,-89.9%,-9.7%,-6.9%
O=C(O)C(Oc1ccc2ccc(=O)oc2c1)c1ccccc1 (stereo not given),nt,nt,nt,12.4%
CCc1c(C)nc2ncnn2c1N1CCC(C(=O)NCc2cccs2)CC1,3.9%,-28.1%,6.4%,-1.1%
CCC(C)C1NC(=O)C(Cc2ccc(O)cc2)NC(=O)C(N)CSSCC(C(=O)N2CCCC2C(=O)NC(CC(C)C)C(=O)NCC(N)=O)NC(=O)C(CC(N)=O)NC(=O)C(CCC(N)=O)NC1=O (stereo not given),nt,nt,nt,12.6µM*!
Oc1c(C=C2N=c3ccccc3=N2)sc(=S)n1-c1ccc(F)cc1,4.1%,-35.1%,?,2.4%

# Source: PubChem BioAssay
